Screening results from PubChem.
MITF primary: MITF inhibitors, primary screen, biochemical, AlphaScreen, human | inhibition, % at 2.6 µM | AID 1259374, 2018 | 650,000 compounds, 0.91% hits | AlphaScreen MITF homodimerization, bead proximity signal; in the data active means inhibition above about 50%
FBW7 act: FBW7 E3 ligase activators, primary screen, biochemical, AlphaScreen, human; normalized activity (activation), % at 26.1 µM; F-box/WD repeat-containing protein 7 (Homo sapiens), Q969H0; AlphaScreen FBW7–phospho-cyclin E peptide binding, activator screen; 650,000 compounds, 0.13% hits; in the data active means normalized activity above about 1.9%;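 further: purified mutant Fbw7 with reduced substrate affinity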
Target sequence (Q969H0 whole entry, looked up): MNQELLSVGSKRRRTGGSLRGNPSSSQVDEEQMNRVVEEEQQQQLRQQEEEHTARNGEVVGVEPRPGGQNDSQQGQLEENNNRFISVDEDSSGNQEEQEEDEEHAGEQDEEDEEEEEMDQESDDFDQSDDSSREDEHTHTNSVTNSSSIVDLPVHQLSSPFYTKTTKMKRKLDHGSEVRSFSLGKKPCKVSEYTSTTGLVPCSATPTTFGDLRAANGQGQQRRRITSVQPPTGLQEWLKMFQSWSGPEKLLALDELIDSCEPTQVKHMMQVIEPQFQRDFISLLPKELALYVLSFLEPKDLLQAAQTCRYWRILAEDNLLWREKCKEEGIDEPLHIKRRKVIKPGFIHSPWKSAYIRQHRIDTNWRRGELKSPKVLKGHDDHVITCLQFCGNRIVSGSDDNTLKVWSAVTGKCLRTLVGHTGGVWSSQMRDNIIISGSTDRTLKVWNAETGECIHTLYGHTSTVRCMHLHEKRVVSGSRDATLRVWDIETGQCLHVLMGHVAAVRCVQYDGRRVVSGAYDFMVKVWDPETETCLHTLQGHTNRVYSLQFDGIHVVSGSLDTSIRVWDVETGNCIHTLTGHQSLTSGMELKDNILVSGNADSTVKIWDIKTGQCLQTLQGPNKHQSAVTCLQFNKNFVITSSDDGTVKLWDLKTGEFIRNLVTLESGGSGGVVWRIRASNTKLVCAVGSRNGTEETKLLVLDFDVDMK
TEAD-YAP block: TEAD-YAP interaction inhibition, primary screen, TEAD-YAP interaction inhibitor project, luminescence, HEK-TIYL cells. TEAD-Gal4/YAP UAS-luciferase luminescence. inhibition, % at 9.12 µM. 640,000 compounds, 1.4% hits. AID 1259422, 2018; in the data active means inhibition above about 32%
GPR151 ag: activators of human GPR151, primary screen, cell-based, PathHunter beta-arrestin, luminescence; G-protein coupled receptor 151 (Homo sapiens), Q8TDV0; activation, % at 11.2 µM; PathHunter beta-arrestin GPR151 cells; 650,000 compounds, 1% hits; in the data active means activation above about 4.9%
MITF confirm: MITF inhibitors, retest of hits, confirmation, biochemical, AlphaScreen, triplicate; shares compounds with MITF primary; AID 1259372, 2018; 4,700 compounds, 16% hits; AlphaScreen MITF homodimerization, biotin/His-MITF beads; inhibition, % at 2.6 µM;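 active means inhibition above a cutoff derived from the DMSO control wells, cut at about 28% in these data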;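 further: inhibitors lower the bead chemiluminescence by keeping MITF from dimerizing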
AS interf ctr: AlphaScreen optical interference compounds, counter-screen for MITF inhibitor project, biochemical, triplicate; shares compounds with MITF primary; 4,700 compounds, 7.6% hits; LysRS AlphaScreen counterscreen, signal interference; inhibition, % at 2.6 µM;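 active means inhibition above a cutoff derived from the DMSO control wells, cut at about 30% in these data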
Hits are given with their value; n = inactive; x = no result given. This is a sample that favours compounds with a hit; in the whole collection about 3.5% have one here.

SMILES	MITF primary	FBW7 act	TEAD-YAP block	GPR151 ag	MITF confirm	AS interf ctr
COc1cc(CC(=O)N2CCc3nc(N4CCCC4)[nH]c(=O)c3C2)cc(OC)c1OC	n	n	n	n	x	x
N#Cc1cc[n+](CC(=O)c2cccc([N+](=O)[O-])c2)cc1	63.0	n	n	n	n	n
Cc1cccnc1C(NC(=O)C1CCN(C(=O)Nc2ccccc2)CC1)c1ccccc1 (stereo not given)	n	n	n	n	x	x
Cc1ccc(C2NC(=O)C(Nc3ccccc3)=C2C(=O)c2ccccc2)cc1 (stereo not given)	n	n	n	n	x	x
CC1=CC(C)(C)NC(=S)N1c1cc(Cl)cc(Cl)c1	58	n	n	n	n	n
CCOc1cc(CN2CCN(S(C)(=O)=O)CC2)ccc1OC	55.0	n	n	n	n	n
CN1CCN(CC(=O)Nc2c3c(nc4c2CCC4)CCCC3)CC1	74	n	n	n	n	n
CCOc1ccc(NS(=O)(=O)c2ccc(OC)c(OC)c2)cc1	n	n	n	n	x	x
COc1ccc(N2C(=O)/C(=C\c3ccc([N+](=O)[O-])cc3)N=C2c2cccc(C)c2)cc1	n	n	n	n	x	x
COC1(OC)N=C(N)C2(C#N)C(c3ccc(F)cc3)C12C#N (stereo not given)	55	n	n	n	n	n
CC(=O)Nc1ccc(S(=O)(=O)N2CCN(Cc3ccccc3C(F)(F)F)CC2)cc1	70	n	n	n	n	n
Fc1cccc(CN2CCN(C3CCCCCC3)CC2)c1	66	n	n	n	n	n
O=C1c2cccnc2C(=O)N1Cc1ccc(S(=O)(=O)NC2CCCC2)s1	n	n	n	n	x	x
N/C(=N\N=C(/N)c1ccccn1)c1ccccn1	107.3	n	60.9	n	100.1	100.3
CN(CCc1ccccn1)Cc1c[nH]c2ccccc12	73.9	n	n	n	n	n
CCN1CCN(CCOc2ccc3ccccc3c2Cl)CC1	58	n	n	n	n	n
O=C(Nc1ccccc1)c1ccc(F)c(S(=O)(=O)N2CCOCC2)c1	n	n	n	n	x	x
CCCN1C(=O)/C(=C/c2ccco2)SC1=S	n	n	n	n	x	x
c1ccc(-c2cnc3c(Nc4ccc5[nH]ccc5c4)nccn23)cc1	n	n	n	n	x	x
CN(CCc1ccccn1)Cc1cccc(Cl)c1	51	n	n	n	n	n
COc1ccc(CCNC(=S)NCc2ccccn2)cc1OC	n	n	n	n	x	x
CC(NC(=O)C1(c2ccc(Cl)cc2)CC1)c1nc(-c2cccnc2)n[nH]1 (stereo not given)	n	n	n	n	x	x
N=C1SCC(=O)N1c1ncc(Cc2cccc(C(F)(F)F)c2)s1	n	n	n	n	x	x
COc1cc(Br)c(C2CC(=O)Nc3ccc4ccccc4c32)cc1OC (stereo not given)	n	n	n	n	x	x
CN1CCN(CCOCCOc2ccc(C(C)(C)C)cc2)CC1	65.3	n	n	n	n	n
SMILES	MITF primary	FBW7 act	TEAD-YAP block	GPR151 ag	MITF confirm	AS interf ctr
N/C(=N\OC(=O)c1ccccc1Br)c1ccc(Cl)cc1	n	n	n	n	x	x
CCOC(=O)C1CCCN(C(=O)Cc2c(C(=O)O)n(C)c3ccccc23)C1 (stereo not given)	n	n	n	n	x	x
CN1CCN(CCS(=O)(=O)OCC(F)(F)C(F)F)CC1	77.1	n	n	n	n	n
CCN1CCN(C(=O)C2CCN(Cc3ccc(Cl)c(Cl)c3)CC2)CC1	63.4	n	n	n	n	n
CCc1sc2nc(SCC(=O)NCCOC)n(-c3cccc(OC)c3)c(=O)c2c1C	n	n	n	n	x	x
O=C(c1cccc(F)c1)N1CCN(Cc2ccccn2)CC1	n	n	n	n	x	x
NC1=NC(=O)/C(=C/c2ccc(-c3cccc(Cl)c3)o2)S1	n	n	n	n	x	x
CCOC(=O)N1CCC(N2C(=O)c3ccccc3C2Nc2ccccc2C(=O)OC)CC1 (stereo not given)	62	n	n	n	n	n
CC(=O)c1ccc(N2C(=O)C3CC=CCC3C2=O)cc1 (stereo not given)	n	n	n	n	x	x
O=C(Nc1ccc(Oc2ccccc2)cc1)c1cc2ccccc2c(=O)o1	n	n	n	n	x	x
CC1CCCCN1C(=O)CN1CCN(c2ncccn2)CC1 (stereo not given)	54.5	n	n	n	n	n
Cc1cc(NC(=O)C(C)NC2CCCC2)no1 (stereo not given)	52.4	n	n	n	n	n
N#Cc1c(-c2ccc(Br)cc2)cc(C2CC2)nc1SCC(=O)c1ccccc1	66	n	n	n	n	n
O=C(/C=C/c1ccc(F)cc1)Nc1ccc([N+](=O)[O-])cc1Br	n	n	n	n	x	x
c1csc(-c2nnc(COc3nncc4ccccc34)o2)c1	n	n	n	n	x	x
CCOC(=O)c1[nH]ncc1CN1CCN(Cc2ccc(OC)cc2F)C(CCO)C1 (stereo not given)	n	n	n	n	x	x
COc1cccc(CN2CCN(S(=O)(=O)c3ccccc3[N+](=O)[O-])CC2)c1OC	53	n	n	n	n	n
COc1cc(/C=C/C(=O)c2ccc(N3CCOCC3)cc2)cc(OC)c1OC	n	n	n	n	x	x
NC(=O)c1c(NC(=O)c2ccccc2)sc2c1CCCCC2	n	n	n	n	x	x
Cc1cc(C)c(C)c(S(=O)(=O)N2CCN(CC(O)COCc3ccco3)CC2)c1C (stereo not given)	51	n	n	n	n	n
COc1cccc(C(=O)N2CCN(Cc3ccc(OC)c(OC)c3)CC2)c1	61	n	n	n	n	n
COc1ccc(NC(=O)/C(=C/c2cccc([N+](=O)[O-])c2)NC(=O)C2CCCCC2)c(OC)c1	n	n	n	n	x	x
COC(=O)CSc1nc2ccc(N)cc2s1	62.6	n	n	n	n	n
CCc1nc(-c2ccccc2)c2ccccn12	55.5	n	n	n	n	n
CCOC(=O)C1=C(N)OC2=C(C(=O)CCC2)C1c1ccc(Cl)cc1 (stereo not given)	89	n	n	n	n	n
SMILES	MITF primary	FBW7 act	TEAD-YAP block	GPR151 ag	MITF confirm	AS interf ctr
CCOc1cc(CN2CCN(Cc3cccnc3)CC2)ccc1OC	74	n	n	n	n	n
O=C(NCCC1=CCCCC1)c1cn(-c2ccc(Cl)cc2)c(=O)c2ccccc12	n	n	n	n	x	x
CCN(CC)c1nc(NCCCN2CCCC2=O)nc(N2CCN(c3ccccn3)CC2)n1	n	n	n	n	x	x
CN(C)c1ccc(NC(=O)CSc2ncnc3sc4c(c23)CCC4)cc1	n	n	n	n	x	x
Cc1onc(-c2ccccc2Cl)c1C(=O)Nc1ncc([N+](=O)[O-])s1	n	n	n	n	x	x
CC1CCCCC1NC(=O)CNC(=S)N(Cc1cccs1)C1CCCCC1 (stereo not given)	n	n	n	n	x	x
